The record followed here is PubChem BioAssay (NCI).

The panel holds about 83,000 compounds, 20% with a hit somewhere; the sample as a whole holds those more often.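 The test compound was applied at a single concentration to cells in 96-well plates for 48 hours, and percent growth was recorded.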 Active and inactive are the calls of the source.

In this assay the test system is NCI-H226 lung. The experiment in a line: NCI-60 one-dose screen, 48 h (100 = growth as untreated, 0 = no growth, -100 = all killed). The note with it: 10 µM unless noted. Here is the method: Growth inhibition of the NCI-H226 human Non-Small Cell Lung tumor cell line is measured as a screen for anti-cancer activity. Cells are grown in 96 well plates and exposed to the test compound for 48 hours. Compounds are tested at a single concentration, which is 10^-5 M for most compounds. The reported endpoint is percent growth (GI% or GIPRCNT), where numbers from 0 - 100% represent growth inhibition, and numbers from -100% - 0 represent cell death. For example, a value of 40 represents 60% growth inhibition. A value of 0 means no net growth occurred over the course of the experiment. A value of -40 indicates 40% of cells at the beginning of the experiment died by the end of the experiment. A value of -100 means all cells are dead at the end of the experiment.
NCI-60 Human Tumor Cell Lines Screen was performed using the standard one-dose NCI protocol, which is described in more detail at https://dtp.cancer.gov/discovery_development/nci-60/default.htm.
Compounds with GIPRCNT values below 10 were considered active. Activity score was based on GIPRCNT using the following formula: […]
Score is 0 for GIPRCNT values of 100 or above, 50 for GIPRCNT values of 0, and 100 for GIPRCNT values of -100.
For `C=C(C)[C@@H]1CC[C@]2(COC)CC[C@]3(C)[C@H](CC[C@@H]4[C@@]5(C)CCCNC(C)(C)[C@@H]5CC[C@]43C)[C@@H]12`, the growth was 74.1% (inactive). Under `O=C(NNc1nc2cc(F)c(F)cc2n2c(CN3CC4CNCC4C3)ccc12)c1cnccn1` (stereo not given) stands 16.8% (inactive); under `NC(N)=Nc1ccc(Oc2cccc(NC(N)=Nc3ccc(Br)cc3)c2)cn1`, 81.3% (inactive); under `CC1(C)CC[C@]23CC[C@]4(C)[C@H](CC[C@@H]5[C@@]6(C)CCCN(CO)C(C)(C)[C@@H]6CC[C@]54C)[C@H]2[C@H]1OC3`, 94.8% (inactive).

For `CNC(=O)c1cc(-c2ccc(NC(=S)Nc3cc(C(F)(F)F)cc(C(F)(F)F)c3)cc2)nc2cccnc12`, the growth is 87.8% (inactive). Under `COc1cc(Cn2cc3c(c2)-c2onc(CN4CCCC4)c2CC3)cc(OC)c1OC` stands 88.4% (inactive); under `COc1ccc(-n2c(SCc3nnc(NC(=O)c4ccc(Br)cc4)s3)nc3cc(OC)c(OC)cc3c2=O)cc1`, 74% (inactive). For `c1n[nH]cc1-c1nc2ccc3[nH]ncc3c2c2c1CCCC2`, the growth is 29.1% (inactive). Under `C=CCOc1cccc(/C=C2\SC(=S)N(C3CC(=O)N(c4ccc(Br)cc4)C3=O)C2=O)c1` (stereo not given) stands 101% (inactive); under `CCN(CC)c1ccc(NC2=C(Cl)C(=O)c3nc(C)ccc3C2=O)cc1`, 87.9% (inactive). With `Cc1ccc(NC(=O)c2ccc(CN3CCOCC3)c(C(F)(F)F)c2)cc1Oc1ccc(-c2[nH]nc3ncnc(N)c23)cc1`, the growth was 66% (inactive). `COc1cc(-c2nc(SC(C)C)n(C(C)C)c(=O)c2C#N)ccc1OCc1ccccc1`: the growth is 87.4% (inactive). On to `Nc1nc(Nc2ccccc2SSc2ccccc2Nc2nc(N)nc(-c3cccc(Br)c3)n2)nc(-c2cccc(Br)c2)n1`, for which the growth was 47.8% (inactive). Consider `COc1cc(/C=C/C(=O)c2ccc(NC(=O)CSc3nnc(-c4ccc(-c5nc6ccc(Cl)cc6[nH]5)cc4)o3)cc2)cc(OC)c1OC`, for which the growth is 104% (inactive). Then `COc1ccc(/C=C(/C)c2ccc3ccc(OC)cc3[o+]2)c(O)c1`, with 70.9% (inactive); and `COc1ccc(Oc2ccc(/C=N/NC(=O)CSc3nc4ccccc4c(=O)n3-c3ccc(Cl)cc3)cc2)cc1`, with 79.7% (inactive). Then `CC(=O)c1cc(C(=O)N2c3ccccc3Sc3ccccc32)n2ccc3ccccc3c12`, with 45.4% (inactive); and `CC(C)(C)c1ccc(C(=O)Nc2sc3c(c2C(N)=O)CC/C(=N\O)C3)cc1`, with 17.5% (inactive); and `N#Cc1cn(Cc2ccc(Cl)cc2Cl)c(C(=O)c2ccc(Br)cc2)c1N`, with 75.6% (inactive).

Regarding `Nc1nc(-c2cccc([N+](=O)[O-])c2)c(N=Nc2ccc([N+](=O)[O-])cc2Cl)s1`, the growth is -2.56% (active).

Consider `O=C(CSc1nc2ccccc2c(=O)n1-c1ccccc1)Nc1cccc(C(=O)/C=C/c2ccccc2Cl)c1`, for which the growth was 97.1% (inactive). Then `CCCC(=O)NC(c1cccnc1)c1cc(C(C)(C)C)c2cccnc2c1O` (stereo not given), with 12.7% (inactive); and `C=CC(=O)N1CC=C(c2cc3c(N[C@H](C)c4ccccc4)ncnc3[nH]2)CC1`, with 58.7% (inactive).

For `Cc1ccc2c(c1)C13C(=C2Br)CCCN1C(=O)c1ccccc13` (stereo not given), the growth is 92.3% (inactive). Under `CCNC(=O)N1CCc2cc(OC)c(OCCc3ccc(OC)nc3)cc2C1c1ccc(C)cc1C` (stereo not given) stands 33.2% (inactive).

Consider `COc1cc(Nc2c(C#N)cnn3cc(-c4cnn(CC(C)(C)O)c4)cc23)ccc1Cl`, for which the growth was 42.1% (inactive). As for `COc1cccc(/C=C(/C)c2ccc3cccc(OC)c3[o+]2)c1O`, the growth was 103% (inactive). Consider `O=C(NNc1nc2cc(F)ccc2n2c(CN3CCC(O)C3)ccc12)c1cnccn1` (stereo not given), for which the growth is 18.8% (inactive). In the case of `CS(=O)(=O)Nc1cc(-c2ccc3ncc(C#N)c(Nc4cccc(Cl)c4F)c3c2)cnc1Cl`, the growth was 10.4% (inactive). `O=C(CN1CCN(c2cc(=O)[nH]c3ccc(F)cc23)CC1)Nc1ccc(Cl)cc1`: the growth is 16.5% (inactive). Then `CCn1c(SCC(=O)Nc2cccc(C(=O)/C=C/c3ccc(Br)cc3)c2)nc2ccccc2c1=O`, with 88.9% (inactive); and `CC(=O)c1nnn(-c2c(C(=O)n3nc(C)cc3C)sc(=S)n2-c2ccccc2)c1C`, with 95.7% (inactive); and `Cc1ccc(NC(=S)NNC(=S)Nc2ccc(C)cc2)cc1`, with 103% (inactive). Then `COc1cc(-c2nn(C(C)(C)C)cc2-c2ccnc(NCCCNS(=O)(=O)c3cccc(F)c3)n2)ccc1Cl`, with 69.4% (inactive).

Take `COc1cc(-c2nc3sccn3c2-c2ccnc(S(C)(=O)=O)n2)ccc1F`: the growth is 94.5% (inactive). Then `Cc1ccc(NC(=O)c2ccc(CN3CCN(C)CC3)cc2)cc1Oc1ccc(-c2[nH]nc3ncnc(N)c23)cc1`, with 98.5% (inactive); and `CN1CCN(Cc2ccc(NC(=O)c3cncc(C#Cc4cnc5ccc(OCC6(C)COC6)nn45)c3)cc2C(F)(F)F)CC1`, with -62.4% (active); and `O=C1C(c2ccccc2)=C(N2CCc3ccccc32)OC1(Cl)Cl`, with 89.2% (inactive). Under `O=C1[C@H]2Cc3c([nH]c4ccccc34)[C@@H](c3ccc(Cl)cc3)N2C(=O)CN1C1CCN(Cc2ccccc2)CC1` stands 49% (inactive). Then `C=C1CC[C@@H]2[C@]3(C)COC(c4ccccc4)O[C@@H]3CC[C@@]2(C)[C@@H]1C/C=C1/C(=O)OC[C@H]1O` (stereo not given in full), with 96.1% (inactive).
